Experimental data reported in PubChem BioAssay (NCI).
“And” between values parts separate entries of the source, which are not always exact repeats. Equal values may be shown once. This is part of a sample that, as a whole, favours compounds with a hit. Of some 83,000 tested, about 20% had one in any assay.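 Each cell line was grown in a 96-well plate and treated with one concentration of compound for 48 hours. Values below 10 were considered active.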 The source made the active and inactive calls.

What was measured:
Assay in all cases: NCI-60 one-dose screen, 48 h (100 = growth as untreated, 0 = no growth, -100 = all killed)
Conditions in all cases: 10 µM unless noted
[1] = test system: T-47D breast
[2] = test system: BT-549 breast
[3] = test system: MDA-MB-435 melanoma
[4] = test system: MCF7 breast
[5] = test system: HCT-116 colon
[6] = test system: HCC-2998 colon
[7] = test system: KM12 colon
[8] = test system: SW-620 colon

Row | Structure (SMILES) | growth [1] | growth [2] | growth [3] | growth [4] | growth [5] | growth [6] | growth [7] | growth [8]
1 | O=C(O)C1C2C=CC(C2)C1C(=O)O (stereo not drawn) | 103% (inactive) and 79.5% (inactive) and 101% (inactive) | 96.8% (inactive) and 58.3% (inactive) and 105% (inactive) | 101% (inactive) and 19.1% (inactive) and 100% (inactive) | 97.4% (inactive) and 5.27% (active) and 104% (inactive) | 104% (inactive) and 17.3% (inactive) and 112% (inactive) | 117% (inactive) and 46.1% (inactive) and 107% (inactive) | 106% (inactive) and 25.4% (inactive) and 104% (inactive) | –
2 | Cc1cc(=O)[nH]c(O)c1C#N | 97.2% (inactive) and 91% (inactive) | 100% (inactive) and 103% (inactive) | 101% (inactive) and 103% (inactive) | 97.3% (inactive) and 103% (inactive) | 100% (inactive) and 96.2% (inactive) | – | 108% (inactive) and 116% (inactive) | –
3 | CCOc1ccc2cc(-c3nn(CC4CCN(C)CC4)c4ncnc(N)c34)ccc2c1 | 68.5% (inactive) and 54.7% (inactive) | – | 95.4% (inactive) and 15.9% (inactive) | 85.7% (inactive) and 55.5% (inactive) | 63.2% (inactive) and 24.4% (inactive) | 102% (inactive) and 54.5% (inactive) | 89.4% (inactive) and 66.5% (inactive) | 91% (inactive) and 65.6% (inactive)
4 | Cc1ccc2nc3c(nc2c1)-c1cccc2cccc-3c12 | 87.6% (inactive) | – | 103% (inactive) | 38.3% (inactive) | 89.4% (inactive) | 103% (inactive) | – | 71.1% (inactive)
5 | Cn1cnc([N+](=O)[O-])c1Sc1ncnc2nc[nH]c12 | 65.4% (inactive) and 79.7% (inactive) | – | 33.7% (inactive) and 35.7% (inactive) | 36.2% (inactive) and 33.2% (inactive) | 50% (inactive) and 60.1% (inactive) | 64.4% (inactive) and 55% (inactive) | 51.2% (inactive) and 65.2% (inactive) | 93.8% (inactive) and 94.7% (inactive)
6 | Nc1ccccc1SC1CC(=O)N(c2cccc3ccccc23)C1=O (stereo not drawn) | 90.4% (inactive) | – | 88.7% (inactive) | 88.2% (inactive) | 89.4% (inactive) | 100% (inactive) | – | 94.4% (inactive)
7 | CCOC(=O)C(C(=O)OCC)C(c1ccccc1)N1CCN(c2ccccc2)CC1 (stereo not drawn) | 108% (inactive) and 98.7% (inactive) | – | 102% (inactive) and 100% (inactive) | 97.8% (inactive) and 97.5% (inactive) | 98.3% (inactive) and 99.3% (inactive) | 114% (inactive) and 111% (inactive) | 111% (inactive) and 98.6% (inactive) | 113% (inactive) and 111% (inactive)
8 | CNC(=O)c1cccc(-c2ccc3c(N4CCOC[C@@H]4C)nc(N4CCOC[C@@H]4C)nc3n2)c1 | -24.4% (active) and -34.1% (active) | -7.8% (active) and -13.9% (active) | 2.05% (active) and -13.4% (active) | 5.66% (active) and 4.27% (active) | 27.7% (inactive) and 15.4% (inactive) | 18.6% (inactive) and 4% (active) | 11.7% (inactive) and 13.2% (inactive) | –
9 | CC[N+](CC)(CC(=O)Nc1c(C)cccc1C)Cc1ccccc1 | 86.9% (inactive) and 95.1% (inactive) | – | 94.7% (inactive) and 99.3% (inactive) | 95.7% (inactive) and 99.8% (inactive) | 97.3% (inactive) and 100% (inactive) | 102% (inactive) | 101% (inactive) and 88.9% (inactive) | 90.1% (inactive) and 97.1% (inactive)
10 | CCOC(=O)Nc1nc2ccccc2[nH]1 | 110% (inactive) and 42.1% (inactive) | – | 96.1% (inactive) and -30% (active) | 113% (inactive) and 17.8% (inactive) | 106% (inactive) and 23% (inactive) | 108% (inactive) and -9.87% (active) | – | 108% (inactive) and 12% (inactive)
11 | O=S(=O)(Nc1ccccc1)C1CCCCC1 | 116% (inactive) and 105% (inactive) | 121% (inactive) | 107% (inactive) and 102% (inactive) | 94.2% (inactive) and 104% (inactive) | 99.6% (inactive) and 107% (inactive) | 116% (inactive) and 106% (inactive) | 106% (inactive) and 112% (inactive) | –
12 | O=C(CCc1ccc(O)cc1)N/N=C/c1cc(Br)ccc1O | 33.3% (inactive) | 52.4% (inactive) | 55.8% (inactive) | 38.9% (inactive) | 46.7% (inactive) | 50.1% (inactive) | 28.1% (inactive) | –
13 | CC12CCC(CC1)C(C)(C)O2 | 97.9% (inactive) | 98.9% (inactive) | 100% (inactive) | 98.7% (inactive) | 112% (inactive) | 107% (inactive) | 109% (inactive) | –
14 | Nc1ncnc2c1ncn2C1CC(O)C(CO)O1 (stereo not drawn) | 112% (inactive) and 99.1% (inactive) | – | 105% (inactive) and 107% (inactive) | 96.1% (inactive) and 97.1% (inactive) | 103% (inactive) and 100% (inactive) | -17.3% (active) and 119% (inactive) | 114% (inactive) and 107% (inactive) | 115% (inactive) and 105% (inactive)
15 | CC(=O)c1ccccc1O | 107% (inactive) and 81.2% (inactive) and 103% (inactive) | 95.9% (inactive) and 110% (inactive) and 91.1% (inactive) | 105% (inactive) and 111% (inactive) and 109% (inactive) | 102% (inactive) and 94% (inactive) and 101% (inactive) | 97.8% (inactive) and 92.6% (inactive) and 101% (inactive) | 99.7% (inactive) and 102% (inactive) and 97.2% (inactive) | 103% (inactive) and 100% (inactive) and 110% (inactive) | –
16 | Cc1ccc(-c2noc(CC(=O)c3ccc([N+](=O)[O-])cc3)n2)cc1 | 87.8% (inactive) | – | 98.1% (inactive) | 98.2% (inactive) | 98.7% (inactive) | 103% (inactive) | 98% (inactive) | 102% (inactive)
17 | COc1cc(NS(C)(=O)=O)ccc1Nc1c2ccccc2nc2c(C)cccc12 | 2.65% (active) and 4.75% (active) | 3.76% (active) and 4.61% (active) | 37.1% (inactive) and 45.7% (inactive) | 14.1% (inactive) and 14% (inactive) | 0.292% (active) and 8.67% (active) | – | -32.8% (active) and 7.97% (active) | –
18 | COc1ccc2nc(Cl)cc(C)c2c1 | 98.5% (inactive) and 128% (inactive) | 130% (inactive) and 92% (inactive) | 93.6% (inactive) and 96.1% (inactive) | 92.1% (inactive) and 111% (inactive) | 107% (inactive) and 89.6% (inactive) | 108% (inactive) and 96.1% (inactive) | 99.3% (inactive) and 124% (inactive) | –
19 | COc1ccc2cc3[n+](cc2c1OC)CCc1cc2c(cc1-3)OCO2 | 38.2% (inactive) and 47.4% (inactive) | 28.8% (inactive) and 32.3% (inactive) | 59% (inactive) and 66.2% (inactive) | 61.9% (inactive) and 76.9% (inactive) | 68.5% (inactive) and 89.6% (inactive) | 56% (inactive) and 96.8% (inactive) | 40.7% (inactive) and 30.1% (inactive) | –
20 | COC(=O)c1nc(N)nc(C(=O)OC)c1C(=O)c1ccc(OC)cc1 | 101% (inactive) and 35.5% (inactive) | – | 104% (inactive) and 66.8% (inactive) | 96% (inactive) and 41.9% (inactive) | 108% (inactive) and 38.1% (inactive) | 108% (inactive) and 79.3% (inactive) | 107% (inactive) and 53.7% (inactive) | 113% (inactive) and 61.9% (inactive)
21 | Oc1ccc(/C=C/c2ccccc2)cc1 | 97.4% (inactive) and 92.3% (inactive) | – | 76% (inactive) and 74.8% (inactive) | 65% (inactive) and 75% (inactive) | 75.8% (inactive) and 73.8% (inactive) | 86.8% (inactive) and 86.5% (inactive) | 54% (inactive) and 54.6% (inactive) | 72.1% (inactive) and 62.7% (inactive)
22 | CNC(=O)c1ccc(C)c(-n2c(C)cc(OCc3ccc(F)cc3F)c(Br)c2=O)c1 | 40.9% (inactive) and 58.7% (inactive) | – | 85.4% (inactive) and 99.4% (inactive) | 82.8% (inactive) and 90.5% (inactive) | 68.1% (inactive) and 78.4% (inactive) | 67.5% (inactive) and 72.6% (inactive) | – | 79.9% (inactive) and 95.9% (inactive)
